ER stress surv = ER stress cell death inhibition; CSM14.1 thapsigargin ER stress survival, ATP luminescence; relative survival (cellular ATP), % at 15 µg/mL (by protocol); 0.33% of 48,000 active; AID 1010;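 active = survival measured by cellular ATP above 50% at 15 µg/ml in the first screen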;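 note: cell death triggered by about 15 µM thapsigargin; ATP read 24 h after thapsigargin was added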
Large screens that a line does not name were inactive. Many of the other results were omitted from the sample, so hits are more common in it than they were.

O=C(Cc1ccccc1)Nc1ccc(/C=C/C(=O)c2ccccc2)cc1	none
N#CC(=C1CCCCC1)c1nc(-c2cc3ccccc3oc2=O)cs1	none
Cc1ccc(-n2nc3cc(C)c(NC(=O)COc4ccc([N+](=O)[O-])cc4)cc3n2)cc1	none
O=C1S/C(=C\c2ccc(-c3ccc([N+](=O)[O-])cc3)o2)C(=O)N1c1ccccc1	none
O=C(CC1SC(=Nc2ccccc2)N(c2ccccc2)C1=O)Nc1ccccc1C(F)(F)F (stereo unspecified)	ER stress surv 65
O=C1CC(c2ccccc2)CC2=C1C(c1cc(Br)ccc1F)Nc1ccccc1N2 (stereo unspecified)	ER stress surv 79.7
CCN(CC)CCCNS(=O)(=O)c1ccc([N+](=O)[O-])cc1	none
COc1ccccc1CNC(=O)c1ccc(C)cc1	none
O=C(C1CC1c1ccccc1)N1CCN(C(c2ccccc2)c2ccccc2)CC1 (stereo unspecified)	ER stress surv 103.9
O=C(Nc1ccc(N2CCOCC2)cc1)c1ccc(-c2cccc(Cl)c2)o1	none
Cc1c(NC(=O)/C=C/c2ccccc2)c(=O)n(-c2ccccc2)n1C	none
CCOc1ccccc1NC(=O)c1c(NC(=O)c2ccccc2F)sc2c1CCCCC2	none
O=C1NC(=S)N(c2ccccc2F)C(=O)/C1=C/c1ccc(I)o1	none
O=C(O)C1C2CCC(O2)C1C(=O)N1CCN(C(c2ccccc2)c2ccccc2)CC1 (stereo unspecified)	none
CCOc1ccc(C(=O)Nc2ccc(Cl)c(-c3nc4ccccc4[nH]3)c2)cc1Cl	ER stress surv 64.7
O=C1CCCC2=C1C(c1ccc(Br)cc1)Nc1ccc(C(=O)c3ccccc3)cc1N2 (stereo unspecified)	ER stress surv 66
COc1cccc(CN2CCN(C(=O)c3cccc(F)c3)CC2)c1OC	none
CCOc1ccc(C(=O)Nc2ccc(Cc3ccncc3)cc2)cc1Cl	none
CCCCCC(=O)NNC(=O)Cc1ccc(OC)cc1	none
Cc1onc(-c2ccccc2)c1C(=O)Nc1ccccc1F	none
CCOc1ccccc1NC(=O)c1cccc(C)c1	none
COc1ccc(C(=O)N2CCN(Cc3cccc(Cl)c3)CC2)cc1	none
O=C1CC(c2ccccc2)CC2=C1C(c1ccc(Br)cc1)Nc1ccccc1N2 (stereo unspecified)	none
COc1ccc(C2Nc3ccccc3C(=O)N2c2ccccc2)cc1CN1C(=O)c2ccccc2C1=O (stereo unspecified)	none
CCOc1ccc(/C=C2\C(=O)NC(=O)N(c3ccc(C)cc3)C2=O)cc1Br	none
Ic1ccc(-c2nc(-c3ccncc3)no2)cc1	none
